# Over roughly 33,000 sequences, “E-score (-0.5 to 0.5)” has its median near -0.015; the highest 2% begin near 0.3. Only a selection was taken, and the highest values are over-represented in it overall.
# Biological target: T1, Abf1 (UniProt P14164)
# T1 sequence: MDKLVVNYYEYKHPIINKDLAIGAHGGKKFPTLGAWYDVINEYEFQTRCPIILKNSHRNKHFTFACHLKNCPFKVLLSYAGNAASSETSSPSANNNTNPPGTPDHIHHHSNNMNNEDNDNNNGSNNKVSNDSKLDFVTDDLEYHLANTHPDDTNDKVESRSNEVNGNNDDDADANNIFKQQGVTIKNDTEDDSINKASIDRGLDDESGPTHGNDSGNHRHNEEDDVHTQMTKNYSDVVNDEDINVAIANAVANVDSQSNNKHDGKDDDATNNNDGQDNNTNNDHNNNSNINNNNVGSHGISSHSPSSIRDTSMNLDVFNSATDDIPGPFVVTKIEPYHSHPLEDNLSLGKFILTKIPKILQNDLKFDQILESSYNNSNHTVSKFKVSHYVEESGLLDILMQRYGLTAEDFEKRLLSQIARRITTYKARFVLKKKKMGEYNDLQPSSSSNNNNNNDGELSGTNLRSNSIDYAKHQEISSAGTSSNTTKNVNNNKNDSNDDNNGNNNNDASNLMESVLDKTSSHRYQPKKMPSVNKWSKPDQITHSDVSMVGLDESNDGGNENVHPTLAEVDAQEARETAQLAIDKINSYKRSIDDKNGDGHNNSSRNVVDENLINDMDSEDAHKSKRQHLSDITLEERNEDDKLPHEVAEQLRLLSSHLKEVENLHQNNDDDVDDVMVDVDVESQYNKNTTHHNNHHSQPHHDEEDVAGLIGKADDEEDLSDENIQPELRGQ
# Assay: PBM E-score (8-mer binding enrichment) (E-score (-0.5 to 0.5)); higher = stronger / more preferred TF binding
# Conditions: protein concentration: 200 nM; construct: GST-full length
# Summary of the method: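 Detection of bound protein used fluorescent anti-GST, with scans normalised by masliner. The proteins were GST-tagged yeast transcription factors applied at about 100-200 nM to universal all-10-mer Agilent arrays made double-stranded by primer extension. Each ungapped eight-base word, pooled with its reverse complement, was scored with an E-score from the Universal PBM Analysis Suite.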
row,Sequence,PBM E-score
1,GTGATAAC,0.371
2,AGCGGTAC,-0.161
3,ATCGTCAC,0.389
4,CGAGCGGC,-4e-05
5,GTCATTTA,0.313
6,ATCATTAG,0.279
7,CGATCACG,0.298
8,CGGACATA,0.0662
9,CGAGTGAA,-0.14
10,GAAGGGTC,-0.227
11,CTGCCGAC,-0.121
12,ATACGGTG,0.297
13,GGATGAGA,-0.0398
14,AAACGAAG,0.108
15,GACGATAA,0.363
16,AATGTTGC,0.00562
17,TTACGGAA,0.124
18,TAGCGATA,0.347
19,CGTGCAAG,0.169
20,GGGGAATA,-0.112
21,ACCGTTGC,0.0812
22,CGCTGCCG,-0.0244
23,ACCGTACT,0.286
24,GATATACA,0.111
25,AAGTTGTG,-0.0478

row,Sequence,PBM E-score
1,GCGATAAA,0.241
2,CCGAGTTA,0.0322
3,ATCATCAC,0.393
4,ACGGGTCC,0.142
5,TCACGACA,0.257
6,GAGTGACC,0.207
7,CTTTCGTC,0.191
8,ATTCGTGA,0.15
9,CACGGTTC,0.154
10,CATCATGG,0.101
11,GACCGTGC,0.108
12,AGTATGCA,0.111
13,GATCACCA,0.308
14,TACTAATA,0.0826
15,AATGACCT,0.223
16,CACCGTAC,0.385
17,ATACGTAA,0.24
18,GCCGTAGC,0.0651
19,TAACGATA,0.36
20,AGCGGACT,-0.23
21,CCGTATAA,0.418
22,AATGTCGG,-0.0313
23,ATGACAAT,0.344
24,ACATGTCA,0.221
25,CACTTTGC,0.137

row,Sequence,PBM E-score
1,AACTCCTG,-0.177
2,CACGGACA,0.162
3,CTAGTGAC,0.316
4,CAATGAGA,-0.0863
5,GGTGCACA,-0.05
6,GCACCCAA,-0.239
7,ACATATCC,0.236
8,AGTGATTA,0.351
9,CAAGCCCG,-0.172
10,ACGGCGCT,0.09
11,GCGACCAC,0.134
12,GCGTACCA,-0.0406
13,ACTTGTCT,-0.0797
14,ATCATGAT,0.416
15,AGCTAGGG,-0.309
16,CGACGTGA,0.297
17,GAGACATA,0.0808
18,CATCGTAA,0.106
19,GGGTCTAA,-0.112
20,AAATTCGG,0.0545
21,AATCGCGA,0.176
22,GCGTGATA,0.353
23,GATCGCTA,0.157
24,ATACGGGG,0.172
25,GTCACGAC,0.261

row,Sequence,PBM E-score
1,CATAAGGC,0.16
2,AATCGTAT,0.297
3,TAGAGTGA,0.248
4,TGTACAAA,0.0674
5,GAGAGTGA,0.324
6,CACGTACA,0.0758
7,ACCGTCAT,0.362
8,AGTATAAG,0.0186
9,ATTTCTTG,0.167
10,ACATACGC,-0.0157
11,ATACGACG,0.341
12,AGGACATG,-0.0301
13,CGTCGTTC,0.313
14,GTATAAAC,0.22
15,ATCCCTGA,-0.0627
16,ACGTATCA,0.33
17,CACGGTGA,0.308
18,CACGACGC,0.172
19,AATGATCC,0.0166
20,TCATACGA,0.328
21,ACTGTCAT,0.0825
22,CGAGGTTA,-0.00406
23,GAGGGACA,-0.103
24,GTCCTATA,-0.0768
25,ACGACCAA,0.182

row,Sequence,PBM E-score
1,CGCCGTAA,0.0647
2,AATGAAGT,-0.0259
3,ATCGCCAC,0.275
4,GCTTCGGA,0.0157
5,CATATAAC,0.155
6,CATATAAG,0.0553
7,ACTTACCT,-0.165
8,AGCTCGTA,0.149
9,GCCCGAGA,-0.194
10,CTACCTTC,0.0107
11,ACTCGATA,0.199
12,CTGTCTGC,-0.243
13,TAATGATA,0.348
14,GGAGACTA,-0.107
15,AGAGTGAG,0.0964
16,CGCACGAG,0.156
17,ATAGATAC,-0.0386
18,CGGACGCC,-0.0127
19,AGATCGCA,0.0409
20,CACGAAAC,0.272
21,GGGTGAGA,-0.136
22,AGTTCGTA,0.264
23,GTTACTCA,0.0462
24,CGTACCGA,0.232
25,AGTCGCTC,-0.106

row,Sequence,PBM E-score
1,TATTGACA,-0.0437
2,CGGTGATA,0.334
3,TATGACCA,-0.0211
4,TACGAAAA,0.297
5,CACTATGA,-0.138
6,AAGAATCT,-0.115
7,GAACGATA,0.301
8,CTTTGCAC,0.209
9,AATTCGTA,0.307
10,AGATGATA,0.364
11,CACGATCA,0.272
12,CTATTAAA,-0.0136
13,CAGTGACA,0.3
14,ATCGTAGA,0.28
15,GCTACAGA,-0.126
16,GGACGAAA,0.0999
17,GGATGAAA,0.128
18,AGTGATCA,0.416
19,CCTCTATC,-0.0168
20,AATACGGT,0.194
21,CGGTACAA,0.211
22,CGAAGGCA,-0.148
23,CAAATAGA,0.0564
24,CGCAGATA,0.0501
25,TCGATTAA,0.0311

row,Sequence,PBM E-score
1,CAACCGCA,-0.0837
2,AAACCGTA,0.221
3,ATCACGGG,0.163
4,AAATATCG,0.271
5,CTGATAAC,0.167
6,CAGACCTC,0.00051
7,ACACACGA,0.279
8,CTTTATCA,0.313
9,CAGAGTAG,-0.205
10,AGTTGAGG,-0.116
11,CTCAAAAG,-0.0587
12,GGATAAAA,0.158
13,ACTGACAT,0.0708
14,ACATATCA,0.341
15,CGACGCGA,-0.0138
16,GTCTGCAC,-0.061
17,GCACTATA,0.017
18,GCGGACGA,0.276
19,AATTTCGC,-0.0531
20,CCTATTTC,0.095
21,ACACGACT,0.0619
22,AATGATAG,0.229
23,CCTGTGTC,-0.275
24,AATGATAA,0.408

# Source: the supplement of paper PMC3334620
